Results: paper PMC5540273 (PLoS ONE, 2017)

These molecules were tested on PIK3CB. Conditions: concentration: 1 μM, replicates: in singlicate; n = 1.
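Further: KINOMEscan kinase panel screen.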

| SMILES | %Inh |
| --- | --- |
| FC(F)(F)c1ccc(/C=C/c2cncnc2Nc2ccc3[nH]c(Cc4ccccc4)nc3c2)cc1 [GW709199] | 0% |
| O=C(Nc1cccc(-c2nn3ccccc3c2-c2ccnc(Nc3cccc(F)c3)n2)c1)c1c(F)ccc(F)c1Cl [GSK357952] | 0% |
| O=C(Nc1ccccc1F)NC1CCN(c2ccnc(Nc3ccc(F)cc3)n2)CC1 [GSK1379800] | 0% |
| Cc1occc1-c1ncc(OC[C@@H](N)Cc2c[nH]c3ccccc23)cc1-c1ccc2[nH]nc(C)c2c1.O=C(O)C(F)(F)F [GSK682037] | 0% |
| C[C@@H]1CC[C@@H](C(=O)Nc2ccccc2)CN1c1cc(-c2ccc3c(N)n[nH]c3c2)nc(N)n1 [GSK2286062] | 0% |
| Cl.NC(=O)c1cccc(Nc2nccc(Nc3ccc(Oc4c(Cl)cccc4Cl)c(Cl)c3)n2)c1 [GW659009] | 0% |
| Cc1ccc(C(=O)Nc2ccc(Nc3ccnc4cc(-c5nccs5)ccc34)cc2O)cc1.Cl [GW494702] | 0% |
| CNC(=O)c1ccccc1Nc1nc(Nc2ccc(N3CCOCC3)cc2)ncc1Cl.Cl [GSK1576028] | 50% |
| COc1cc(Nc2nccc(-c3c(-c4cccc(NC(=O)c5c(F)cccc5F)c4)nn4ccccc34)n2)cc(OC)c1OC [GSK323521] | 16% |
| Nc1ncnc2c1nc(-c1ccccc1)n2-c1ccccc1 [SKF-97293] | 27% |
| Fc1ccc(-c2ncn(C3CCNCC3)c2-c2ccnc(Oc3ccc(-c4ccccc4)cc3)n2)cc1 [SB-245391] | 40% |
